Compound activity from PubChem BioAssay.
HIF-2a block: HIF-2a reporter inhibitors, primary screen, luminescence, 786-0 RCC cells; 786-0 RCC cells HIF-2a reporter, luciferase luminescence, overnight; inhibition, % at 18.8 µM; 360,000 compounds, 0.72% hits; AID 624352, 2012;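 active = inhibition of the luminescence signal of 40% or more relative to plate controls, in a single-dose primary screen at 18.75 µM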
PAX8 reporter: inhibitors of PAX8-driven TPO luciferase reporter, primary screen, RMG-I cells, single concentration; SteadyGlo, 24 h; inhibition, % at 12.6 µM; 360,000 compounds, 1.2% hits;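 active = mean replicate inhibition at least 60% with every replicate also reaching 60%; inconclusive = only one of the two criteria is met; inactive = mean below 60% and not all replicates reaching 60%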;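 note: luciferase light reporting Pax8 driven TPO promoter activity; plate controls were median of neutral control wells for no effect and mitoxantrone controls for full effect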
EWS-Fli inh: EWS/Fli-driven NR0B1 reporter inhibitors, primary screen, A673 cells, NR0B1 luciferase, luminescence, MLPCN library | viability-normalised | inhibition, % at 12.6 µM | 350,000 compounds, 0.67% hits;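 active = mean inhibition of at least 50% after viability correction, with every replicate also passing that limit; inconclusive = mean reaches 50% but only one of two replicates passes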;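 note: firefly luciferase signal divided by Alamar Blue viability fluorescence both relative to DMSO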
KKLEB tox: cytotoxicity in KKLEB CF airway cells, primary screen, cytotoxicity control for CF NF-kB inhibitor project, cell-based, uHTS, fluorescence assay plates; KKLEB CF airway cells viability, ATPlite luminescence, overnight; hits give low values; cells stimulated with P. aeruginosa culture filtrate; activity change (cytotoxicity), % at 5 µM; 360,000 compounds, 0.36% hits;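 active = corrected activity change at or below -50% at 5 µM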
CF NFkB block: inhibitors of PAF-induced NF-kB signaling, primary screen, cell-based, GFP fluorescence, uHTS; KKLEB NF-kB-GFP reporter, GFP fluorescence overnight; inhibition, % at 5 µM; 360,000 compounds, 0.86% hits;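 active = at least 50% inhibition at 5 µM, scaled per plate between neutral and stimulator controls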;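 note: PAF is a Pseudomonas aeruginosa culture filtrate used as stimulus; plate controls were PAF-stimulated DMSO wells for no effect and unstimulated DMSO wells for full effect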
CF NFkB inh conf: inhibitors of PAF-induced NF-kB signaling, retest, confirmation, cell-based, GFP fluorescence, single concentration | shares compounds with CF NFkB block | KKLEB CF airway cells, overnight | inhibition, % at 5 µM | 1,300 compounds, 64% hits | AID 602472, 2012; in the data active = inhibition above about 40%;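 note: stimulus PAF is a Pseudomonas aeruginosa filtrate and not platelet activating factor; plate controls were DMSO wells with stimulus for no effect and unstimulated DMSO wells for full effect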
Mdm2-MdmX confirm: retested Mdm2-MdmX interaction blockers, confirmation, cell-based, luminescence, single concentration, set 2; shares compounds with HIF-2a block; SaOS-2 split-luciferase Mdm2/MdmX complementation; inhibition, % at 8 µM; 740 compounds, 99% hits; AID 504601, 2011;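 active = mean inhibition of the luminescence signal across two replicates at or above 26 percent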
Target sequence (O15151 whole entry, looked up): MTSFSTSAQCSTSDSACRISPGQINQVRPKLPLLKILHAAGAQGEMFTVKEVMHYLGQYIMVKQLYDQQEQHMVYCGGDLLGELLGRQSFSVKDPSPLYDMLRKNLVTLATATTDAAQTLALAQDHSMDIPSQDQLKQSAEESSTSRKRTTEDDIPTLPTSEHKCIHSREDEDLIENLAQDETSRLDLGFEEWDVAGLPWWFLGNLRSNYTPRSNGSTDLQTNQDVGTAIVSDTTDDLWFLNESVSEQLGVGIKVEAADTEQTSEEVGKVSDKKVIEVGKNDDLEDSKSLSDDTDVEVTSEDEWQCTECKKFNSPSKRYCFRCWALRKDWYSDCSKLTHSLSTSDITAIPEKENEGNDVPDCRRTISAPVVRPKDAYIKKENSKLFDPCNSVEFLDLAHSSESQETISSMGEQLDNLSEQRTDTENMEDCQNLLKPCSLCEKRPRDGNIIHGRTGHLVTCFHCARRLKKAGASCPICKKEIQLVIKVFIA
Target sequence (Q00987 whole entry, looked up): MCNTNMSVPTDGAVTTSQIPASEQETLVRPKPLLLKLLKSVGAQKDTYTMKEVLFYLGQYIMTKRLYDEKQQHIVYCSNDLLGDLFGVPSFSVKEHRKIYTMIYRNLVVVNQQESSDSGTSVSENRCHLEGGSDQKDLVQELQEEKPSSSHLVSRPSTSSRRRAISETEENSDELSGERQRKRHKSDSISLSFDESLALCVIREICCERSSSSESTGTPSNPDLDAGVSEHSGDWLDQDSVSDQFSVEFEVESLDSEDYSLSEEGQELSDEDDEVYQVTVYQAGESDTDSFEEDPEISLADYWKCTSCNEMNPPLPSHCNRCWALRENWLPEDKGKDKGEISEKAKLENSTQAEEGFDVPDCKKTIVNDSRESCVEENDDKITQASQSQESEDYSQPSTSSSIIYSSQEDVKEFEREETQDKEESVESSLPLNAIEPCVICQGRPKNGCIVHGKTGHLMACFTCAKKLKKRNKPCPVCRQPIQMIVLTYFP
HIF-2a inh conf: HIF-2a reporter inhibitor retest, confirmation, luminescence, 786-0 RCC cells. inhibition, % at 18.8 µM. HIF-2a luciferase reporter luminescence, overnight. shares compounds with HIF-2a block. 1,800 compounds, 56% hits. AID 651580, 2012;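 active = mean inhibition across four replicates of at least 40 percent at the single tested concentration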
HIF-1a cs: HIF-1a luciferase reporter signal reduction – MiaPaCa-2 cells, single concentration, counter-screen for HIF-2a inhibitor project, confirmation; MiaPaCa-2 HIF-1a luciferase reporter, desferoxamine, overnight; inhibition, % at 18.8 µM; shares compounds with HIF-2a block; 1,800 compounds, 72% hits;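 active = mean inhibition of the reporter signal across four replicates at the single tested dose of 50% or more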
Starred values were filed as active, the others as inactive; ? = inconclusive; / = no result given. Most compounds without a hit are left out; they make up all but 2.1% or so of the library.

SMILES	HIF-2a block	PAX8 reporter	EWS-Fli inh	KKLEB tox	CF NFkB block	CF NFkB inh conf	HIF-2a inh conf	HIF-1a cs	others
C[C@@H]1CN([C@H](C)CO)S(=O)(=O)c2ccc(-c3cccc(F)c3)cc2O[C@@H]1CN(C)S(=O)(=O)c1ccccc1	/	/	12.9	/	/	/	/	/
O=S(=O)(CC(CN1CCCC1)N1CCCC1)c1ccc2ccccc2c1 (stereo not given)	22.0	/	/	-30.6	62.3*	85.7*	/	/	Mdm2-MdmX confirm=103.2*
O=C(Nc1ccc(-c2nnc3n2CCCCC3)cc1)c1cc2ccccc2o1	-6.1	-21.4	-8.2	-0.2	-0.5	/	/	/
CCCNC(=O)COC(=O)c1ccccc1C(=O)c1ccc(Cl)c([N+](=O)[O-])c1	83.5*	54.0	54.6*	-31.4	101.1*	109.4*	42.4*	104.5*	Mdm2-MdmX confirm=103.0*
COc1ccc(/C=N/Nc2nnc(-c3ncc[nH]3)c3ccccc23)cc1	-35.5	/	/	-22.8	-3.2	/	/	/
COCC#Cc1cnc2c(c1)C(=O)N([C@H](C)CO)C[C@H](C)[C@@H](CN(C)Cc1ccccc1F)O2	/	/	3.1	/	/	/	/	/
Cc1noc(C)c1NC(=O)Nc1ccc2c(c1)C(=O)N(C)[C@@H]1CC[C@@H](CC(=O)NCc3ccc(Cl)cc3)O[C@H]1CO2	/	-11.6	-2.3	/	/	/	/	/
Cc1ccc(C2C3=C(CC(C)(C)CC3=O)N=C3c4ccccc4C(=O)C32)cc1 (stereo not given)	29.9	33.0	/	-2.6	23.7	/	/	/
N#CC1(NC(=O)Cn2ncc(Cl)c(Cl)c2=O)CCCCC1	86.6*	91.5*	?	2.7	80.7*	13.9	58.9*	107.0*
C=C1C(=O)[C@@]23[C@H](O)C[C@@H]4C(C)(C)CC[C@H](O)[C@]4(C)[C@@H]2C[C@H](O)[C@@H]1[C@H]3O	40.7*	96.7*	0.9	20.4	67.8*	55.9*	36.5	90.8*
Cc1ccc(-n2nnnc2Sc2ccc(S(=O)(=O)NCCN(C)C)cc2[N+](=O)[O-])cc1	76.8*	?	?	-31.1	91.0*	50.8*	18.4	105.5*
COc1cc(NC(=O)Cn2ncc(Cl)c(Cl)c2=O)c(C)cc1[N+](=O)[O-]	92.6*	91.5*	75.9*	-36.9	93.1*	99.8*	98.1*	105.5*
Cc1ccccc1NC(=O)Cc1nc(COC(=O)c2ccc(S(C)(=O)=O)c([N+](=O)[O-])c2)cs1	33.0	/	/	-16.0	77.2*	25.3	/	/	Mdm2-MdmX confirm=100.0*
COC(CN(C(=O)CCl)C(C(=O)NC1CCCCC1)c1ccccc1C)OC (stereo not given)	47.0*	59.4	/	-40.6	54.5*	-6.1	10.4	84.0*
C=CC(=O)Nc1cccc(Oc2ncnc3[nH]cc(-c4cnc5ccccc5c4)c23)c1	13.6	46.9	-8.4	-3.0	87.1*	79.2*	/	/	Mdm2-MdmX confirm=100.0*
N#CC(C#N)=C1C=CC=CN1/C(=C\c1ccco1)C(=O)c1ccc(-c2ccccc2)cc1	82.9*	92.4*	/	-50.0	83.3*	-50.8	96.5*	106.3*
C/C=C/c1ccc([C@H]2[C@@H](CN(C)C(=O)C3CC3)N(C(=O)C3CC3)[C@H]2CO)cc1	/	7.0	2.4	/	/	/	/	/
COc1ccccc1NS(=O)(=O)c1ccc(O)cc1	2.8	/	/	7.5	-20.6	/	/	/
O=C(Nc1ccccc1F)N1C[C@H]2[C@@H](c3ccccc31)[C@H](CO)N2C(=O)c1ccc(F)cc1	/	-37.7	-21.9	/	/	/	/	/
O=C(/C=C/c1ccc(Br)cc1)c1ccc(NC2=NCCCS2)cc1	66.9*	4.5	-5.9	-10.6	55.8*	-13.3	-27.1	107.2*
O=C(Nc1ccncc1)c1c(Cl)cccc1Cl	40.5*	-37.8	10.9	-13.9	64.5*	71.3*	6.9	14.1
CC(=O)N1CCCCN2[C@@H](CO)[C@@H](c3ccc(-c4ccncc4)cc3)[C@@H]2C1	/	-27.6	-2.0	/	/	/	/	/
COc1ccc(-c2cc(=O)oc3c(C)c(O)ccc23)cc1	16.7	26.5	-6.5	15.3	83.2*	91.8*	/	/	Mdm2-MdmX confirm=92.0*
O=C(NCc1ccc2c(c1)OCO2)c1nc(S(=O)(=O)Cc2ccccc2F)ncc1Cl	87.7*	36.1	/	-1.7	86.2*	41.7*	68.2*	70.3*	Mdm2-MdmX confirm=102.5*
CO[C@@H]1CN(C)C(=O)c2cc(NC(C)=O)ccc2OC[C@H](C)N(CC2CCCCC2)C[C@H]1C	/	-0.3	-7.8	/	/	/	/	/
SMILES	HIF-2a block	PAX8 reporter	EWS-Fli inh	KKLEB tox	CF NFkB block	CF NFkB inh conf	HIF-2a inh conf	HIF-1a cs	others
COc1cccc(S(=O)(=O)N[C@@H]2C=C[C@H](CC(=O)NCc3ccncc3)O[C@H]2CO)c1	/	-0.3	-1.4	/	/	/	/	/
O=C(/C=C/c1ccc([N+](=O)[O-])cc1)c1ccccc(=O)c1O	59.3*	6.6	60.6*	-9.1	67.5*	-88.2	90.9*	103.2*
Cc1ccc(S(=O)(=O)Nc2ccc3c(c2)C(=O)N([C@@H](C)CO)C[C@@H](C)[C@@H](CN(C)C(=O)Nc2ccc(F)cc2)OCCCC[C@@H](C)O3)cc1	/	-4.2	7.4	/	/	/	/	/
COc1ccc(-c2cnc3c(NC=O)cc(-c4ccc(C(=O)N5CCOCC5)cc4)cn23)cc1OC	41.0*	22.5	2.2	-34.6	57.2*	62.8*	45.2*	69.4*
CCc1ccc(/C=C2/SC(=S)N(CCC(=O)Nc3ccc(C(=O)O)cc3)C2=O)cc1	10.1	/	-46.2	6.0	-1.0	/	/	/
Cc1ccc(N(C)S(=O)(=O)c2cc(-c3cnc(C4CC4)o3)ccc2C)cc1	28.9	11.5	13.1	-1.3	3.3	/	/	/
Cc1cccc(N(Cc2cc(=O)[nH]c3ccccc23)C(=O)CCl)c1	65.0*	115.2*	61.0*	-25.7	72.1*	108.0*	90.2*	103.7*	Mdm2-MdmX confirm=102.0*
CCCC(=O)N1CCC2(CC1)CN(C(=O)CC1CC1)[C@@H](CO)c1c2c2ccc(OC)cc2n1C	/	9.3	-10.6	/	/	/	/	/
C[C@H](CO)N1C[C@H](C)[C@@H](CN(C)Cc2ccc(Oc3ccccc3)cc2)Oc2ccc(NC(=O)Cn3cnnn3)cc2CC1=O	/	-12.3	3.2	/	/	/	/	/
O=C(c1ccoc1)N1CCN(c2cc(-c3ccccc3)nc3cc(-c4ccccc4)nn23)CC1	-19.2	59.2	24.4	3.5	1.2	/	/	/
Nc1ncc([N+](=O)[O-])c(N2CCCCCC2)n1	7.7	-39.5	-13.5	2.3	67.1*	91.3*	/	/	Mdm2-MdmX confirm=84.2*
N#C[C@H]1[C@@H](c2ccc(C3=CCCCC3)cc2)[C@@H](CO)N1S(=O)(=O)c1cccc(F)c1	/	-12.5	9.6	/	/	/	/	/
